14 compounds from PubChem BioAssay (EPA / NIEHS) can be followed below.

Inconclusive results are not listed. Activity calls are given as the source filed them. Rule for the calls: active = hit-call score of the fitted dose curve at least 0.9, where 1 is the maximum; inconclusive = response in the unintended direction; inactive = score below 0.9.

The nature of this assay: Tanguay_ZF_120hpf_NC_legacy: (Legacy) Oregon State University Tanguay Lab 120 Hour Post-fertilization zebrafish Assay for Notochord and Tail Malformation (AID 2283656). Here is the method: Tanguay_ZF_120hpf_legacy is a whole embryo, multiplexed endpoint assay using zebrafish larvae exposed for 120 hours post fertilization on a 96-well plate.Tanguay_ZF_120hpf_NC_legacy is one of one assay component(s) measured or calculated from the Tanguay_ZF_120hpf_legacy assay. It is designed to make measurements of zebrafish development as detected with brightfield microscopy of developing zebrafish embryos.Data from the assay component Tanguay_ZF_120hpf_NC_legacy was analyzed into 1 assay endpoints. This assay endpoint, Tanguay_ZF_120hpf_NC_legacy, was analyzed in the positive analysis fitting direction relative to DMSO as the negative control and baseline of activity. Using a type of morphology reporter, gain-of-signal activity can be used to understand changes in developmentals as they relate to the whole embryo. To generalize the intended target to other relatable targets, this assay endpoint is annotated to the zebrafish development intended target family, where the subfamily is embryonic notochord morphogenesis.
Zebrafish husbandry: Tropical 5D wild-type adult zebrafish were housed in at an approximate density of 1000 per 100 gallon tank at the Sinnhuber Aquatic Research Laboratory, Oregon State University, Corvallis, OR. Each tank was kept at standard laboratory conditions of 28C on a 14-h light/10-h dark photoperiod in fish water consisting of reverse osmosis water supplemented with a commercially available salt (Instant Ocean). Spawning funnels were placed into the tanks the night prior, and embryos were collected and staged. To increase bioavailability, the chorion was enzymatically removed using pronase (63.6mg/ml, >/= 3.5U/mg, Sigma-Aldrich: P5147) at 4 hours post fertilization (hpf) using a custom automated dechorionator.Chemical exposures: Six hpf dechorionated embryos were placed 1 embryo per well in a 96-well plate prefilled with 90 ul of EM using automated embryo placement systems (AEPS). Ten microliters of each row of dilution plate 2 was added to 2 exposure plates. The final DMSO concentration used was 0.64% (vol/vol). Thirty-two embryos were also exposed to 5uM trimethyltin chloride (positive control). Plates were sealed to prevent evaporation and foil covered to reduce light exposure and kept in a 28C incubator. Embryos were statically exposed until 120 hpf. At 24 hpf, embryos were assessed for photomotor response using a custom photomotor response analysis tool (PRAT) and for developmental toxicity endpoints (MO24: mortality at 24 hpf, DP: developmental progression, SM: spontaneous movement, and NC: notochord distortion). At 120 hpf, locomotor activity was measured using Viewpoint Zebralab and assessed for 18 endpoints. Zebrafish acquisition and analysis program (ZAAP), a custom program designed to inventory, acquire, and manage zebrafish data, was used to collect developmental endpoints as either present or absent (i.e., binary responses were recorded). If mortality occurred for an embryo (at either 24 or 120 hpf), the non-mortality endpoints were not measured.
As for `CN(Cc1cnc2nc(N)nc(N)c2n1)c1ccc(C(=O)N[C@@H](CCC(=O)O)C(=O)O)cc1`, the compound was called inactive.
Regarding `CCCCCCCCCCCCCCC`, the compound was called inactive.
The entry for `CCC(C)c1ccccc1O` (centres undefined) is “inactive”; for `Cc1[nH]nc2c1N=C(c1ccccc1Cl)c1cc([N+](=O)[O-])ccc1N2` it is “inactive”; for `CCCCc1oc2ccccc2c1C(=O)c1cc(I)c(OCCN(CC)CC)c(I)c1` it is “inactive”.
Next, `CS(=O)(=O)c1ccc([C@@H](CC2CCCC2)C(=O)Nc2cnccn2)cc1Cl`: “inactive”.
The entry for `O=C(c1ccccc1)c1ccccc1` is “inactive”; for `N=C(N)c1ccc(OCCCCCOc2ccc(C(=N)N)cc2)cc1` it is “inactive”.
Turning to `O=C(CCCN1CCC(O)(c2ccc(Cl)cc2)CC1)c1ccc(F)cc1`, the compound was called inactive.
Next, `CCCCC=O`: “inactive”.
The entry for `CN(C)CCOC(c1ccccc1)c1ccccc1` is “inactive”.
Turning to `O=C1NS(=O)(=O)c2ccccc21`, the call was inactive.
The entry for `OCC(CO)(CBr)CBr` is “inactive”; for `CCCCC(CC)C(=O)O` (centres undefined) it is “inactive”.
